Screening results as filed in PubChem BioAssay.
Hits are enriched below; roughly 19% of the tested compounds scored in any of these assays.
Cycloheximide cs: Cycloheximide Counterscreen for Small Molecule Inhibitors of Shiga Toxin; max response, %; AID 2314, 2010; cell reporter, cycloheximide protein synthesis inhibition counterscreen; 300,000 tested, 12% active; in the data active = max response mostly above about 13%, no sharp cut-off; inactive = mostly below about 14%; also: read at 38.3 µM for the half of the compounds with a filed dose; 0% is about no effect
Pf growth 96h: Primary qHTS for delayed death inhibitors of the malarial parasite plastid, 96 hour incubation; 320,000 tested, 6.9% active; AID 504834, 2011; P. falciparum luciferase reporter growth, 96 h; Potency, µM (doses to about 28.7 µM), without a hit: at the highest dose activity change, negative = inhibition, most hits filed as inhibitors; also: potency is read from the fitted curve at half-maximal effect; % is scaled to controls: 0 for no effect and ±100 for the full control effect
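Erythrocytes infected with luciferase-expressing P. falciparum were dispensed at 2% hematocrit and 0.05% parasitemia (final), then incubated with compounds 96 hours at 37 C in 5% CO2. Luminescence after detection reagent addition reported growth.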
Marburg entry inh: qHTS for inhibitors of binding or entry into cells for Marburg Virus | 300,000 tested, 1.8% active | Potency, µM (doses to about 37.8 µM), inactives show top-dose activity change, negative = inhibition, usual class: inhibitors | Marburg virus pseudotyped entry inhibition, cell reporter; calls by dose curve; tested in HEK293 cells; also: potency is read from the fitted curve at half-maximal effect; % is scaled to controls: 0 for no effect and ±100 for the full control effect
Shiga inhibitor: A qHTS for Small Molecule Inhibitors of Shiga Toxin. Vero cells, Shiga toxin protein synthesis inhibition reporter. inhibition, % at 38.7 µM. AID 2315, 2010. 290,000 tested, 9.2% active; in the data active = inhibition mostly above about 28%, no sharp cut-off; inactive = mostly below about 43%; also: 0% is about no effect
LASV entry inh: qHTS for Inhibitors of binding or entry into cells for Lassa Virus. Lassa virus pseudotype entry inhibition, cell reporter. AID 540256, 2011. Potency, µM (top dose mostly 37.9 µM), for the others: at the top dose activity change, negative = inhibition, most hits filed as inhibitors. 300,000 tested, 1.2% active; calls by dose curve; tested in HEK293 cells; also: potency is read from the fitted curve at half-maximal effect; % is scaled to controls: 0 for no effect and ±100 for the full control effect; nearly all actives have a fitted effect of over 50% in size
Pf growth 48h: Primary qHTS for delayed death inhibitors of the malarial parasite plastid, 48 hour incubation | Potency, µM (highest dose often 28.7 µM), without a hit: top-dose activity change, negative = inhibition, most hits filed as inhibitors | 310,000 tested, 5.9% active | P. falciparum luciferase growth in erythrocytes, 48 h | AID 504832, 2011; also: potency is read from the fitted curve at half-maximal effect; % is scaled to controls: 0 for no effect and ±100 for the full control effect
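In quantitative HTS format, infected erythrocytes bearing luciferase-reporter parasites were treated for a single generation at 37 C. Luminescence after adding detection reagent served as the growth measure.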
* marks the source's active call; other numbers are inactive results; [ ] = dose if it differs, or a comment. Unless noted, calls follow the shape of the dose curve; as a rule, active = well fitted inhibition curve with a large enough effect; inconclusive = small, poorly fitted or top-dose-only effect, or another doubt; inactive = no such curve, though single readings can be large or run the other way.

How did Cc1cccn2c(=O)c3c(nc12)N1CCc2ccccc2C1C1(C3)C(=O)NC(=O)N(C)C1=O (stereo unspecified) do in these assays?
Cycloheximide cs: 13.5; Marburg entry inh: -14.4%; Shiga inhibitor: -16.2; LASV entry inh: inconclusive; Pf growth 48h: 13.1µM*

Results for O=C(CCSc1ccccc1Cl)Nc1cccc([N+](=O)[O-])c1 ?
Cycloheximide cs: 44.6*; Pf growth 96h: 99.8%; Marburg entry inh: inconclusive; Shiga inhibitor: 72.5*; LASV entry inh: inconclusive; Pf growth 48h: 111.2%

Results for O=S(=O)(c1ccccc1)n1nc(-c2ccccc2)nc1NCc1ccco1 ?
Cycloheximide cs: 30.5*; Pf growth 96h: 26.4%; Marburg entry inh: 9.5%[46.1 µM]; Shiga inhibitor: 74.2*; LASV entry inh: 12.1%; Pf growth 48h: 68.9%

Results for COc1ccc(-c2ccc(OC)c([C@H]3[C@@H]4C=CCC[C@@]4(C)C(=O)N3Cc3ccccc3)c2)cc1OC ?
Cycloheximide cs: 7.7; Pf growth 96h: 11.7µM*; Shiga inhibitor: 7.1; Pf growth 48h: 8.28µM*

How did O=C(O)C(=O)/C(=C\c1ccsc1)c1ccc2ccccc2n1 do in these assays?
Cycloheximide cs: 27.3*; Pf growth 96h: inactive; Marburg entry inh: inconclusive; Shiga inhibitor: 87.1*; LASV entry inh: inconclusive; Pf growth 48h: 233.8%

How did CN(C)S(=O)(=O)c1ccc2nc(NC(=O)c3cccnc3)sc2c1 do in these assays?
Cycloheximide cs: 28.7*; Pf growth 96h: inconclusive; Marburg entry inh: 2.2%; Shiga inhibitor: 106.9*; LASV entry inh: inconclusive; Pf growth 48h: -4.1%

How did Cc1cccc(OCC(=O)Nc2ccc(-c3nc4cc(C)ccc4o3)c(O)c2)c1 do in these assays?
LASV entry inh: 7.7%[46.1 µM]

Results for NS(=O)(=O)c1cccc(NC(=O)CCSc2ccccc2Cl)c1 ?
Cycloheximide cs: 61.2*; Pf growth 96h: 109.9%; Marburg entry inh: inconclusive; Shiga inhibitor: 68.5*; LASV entry inh: inconclusive; Pf growth 48h: 78.7%

What do the screens show for `COc1ccc(C2NC(=O)NC(C)=C2C(=O)Nc2ccccc2)cc1OC` (stereo unspecified)?
LASV entry inh: 6.0%[46.1 µM]

What do the screens show for `C=CCn1c(-c2cc(-c3ccc(C)cc3)nc3ccccc23)n[nH]c1=S`?
Cycloheximide cs: 13.0; Pf growth 96h: inconclusive; Marburg entry inh: inconclusive; Shiga inhibitor: 13.0; LASV entry inh: -6.7%[46.1 µM]; Pf growth 48h: 16.5µM*

How did O=C(COC(=O)C1CC1)Nc1ccc(S(=O)(=O)N2CCOCC2)cc1 do in these assays?
Marburg entry inh: 0.3%; LASV entry inh: -0.5%

Results for O=C(NCc1ccccc1F)C1CCN(C(=O)NCc2ccccc2)CC1 ?
Cycloheximide cs: -3.0; Pf growth 96h: inconclusive; Marburg entry inh: 5.8%; Shiga inhibitor: -10.8; LASV entry inh: -1.8%; Pf growth 48h: -1.0%

What do the screens show for `Cc1cc(C(=O)Nc2ccc(Br)cn2)sc1C`?
Pf growth 96h: 391.9%; Pf growth 48h: 221.1%

What do the screens show for `CCOC(=O)c1oc2nc3c(cc2c1N)COC(C)(C)C3`?
Cycloheximide cs: 20.1*; Pf growth 96h: 0.6%[5.75 µM]; Marburg entry inh: 21.5%; Shiga inhibitor: 81.9*; LASV entry inh: 4.9%; Pf growth 48h: 18.9%

What do the screens show for `CN(C)C1(CNCC(O)c2ccccc2)CCCCC1` (stereo unspecified)?
Cycloheximide cs: -4.2; Pf growth 96h: -0.7%; Shiga inhibitor: -9.3; Pf growth 48h: -2.2%

What do the screens show for `COC(=O)[C@@H]1CC[C@H](C)[C@@H](c2ccc(C)cc2)N1C(=O)c1ccc(/C=N/OC[C@H]2O[C@H](c3ccccc3)C=C[C@@H]2Oc2ccc(OC)cc2)cc1`?
Marburg entry inh: -6.6%[14.2 µM]

How did Nc1nc(SCc2ccc3c(c2)OCO3)n[nH]1 do in these assays?
Cycloheximide cs: 20.5; Pf growth 96h: 29.1%; Marburg entry inh: 10.4%[46.1 µM]; Shiga inhibitor: 11.6; LASV entry inh: 2.4%; Pf growth 48h: 11.6%

Results for Cc1ccc(Cl)cc1NC(=O)c1cc2ccccc2cc1O ?
Cycloheximide cs: 8.7; Pf growth 96h: 0.294µM*; Shiga inhibitor: 19.2; Pf growth 48h: 0.928µM*

What do the screens show for `COc1cc(NC(=O)Cc2noc3ccccc23)cc(OC)c1OC`?
LASV entry inh: -0.3%[46.1 µM]

How did Cc1ccc(NC(=O)c2cnn(-c3ccccc3)c2C)cc1C do in these assays?
Cycloheximide cs: 15.5; Pf growth 96h: -27.8%; Marburg entry inh: inconclusive; Shiga inhibitor: 38.9; LASV entry inh: 3.16µM*; Pf growth 48h: 196.8%

What do the screens show for `Oc1ccccc1C1CC(c2cccs2)=NC(c2cccc(Br)c2)N1` (stereo unspecified)?
Cycloheximide cs: 42.2*; Pf growth 96h: 2.62µM*; Marburg entry inh: inconclusive; Shiga inhibitor: 70.5*; LASV entry inh: -13.6%; Pf growth 48h: inconclusive

How did COc1cc(NC(=O)C2CCCN(S(=O)(=O)c3ccc4c(c3)oc(=O)n4C)C2)cc(OC)c1 (stereo unspecified) do in these assays?
Cycloheximide cs: -7.1; Pf growth 96h: -85.3%; Shiga inhibitor: -18.0

What do the screens show for `O=C(NN1C(=O)c2ccccc2NC1c1ccco1)c1ccccc1` (stereo unspecified)?
Cycloheximide cs: 7.4; Pf growth 96h: inconclusive; Marburg entry inh: 8.8%[46.1 µM]; Shiga inhibitor: 25.5; LASV entry inh: 8.0%; Pf growth 48h: 13.5%

What do the screens show for `Brc1ccc(-c2cn3nc4c(nc3n2)CCCC4)cc1`?
Cycloheximide cs: 45.8*; Marburg entry inh: 5.01µM*; Shiga inhibitor: 121.5*; LASV entry inh: inconclusive; Pf growth 48h: 252.0%

What do the screens show for `C/C(=N\NC(=O)c1ccccc1N)c1ccc(NC(=O)Cc2ccccc2)cc1`?
Cycloheximide cs: 36.3*; Pf growth 96h: -17.9%; Marburg entry inh: -16.8%; Shiga inhibitor: 65.4*; LASV entry inh: 7.7%; Pf growth 48h: 9.28µM*

Results for C(=N\N=C\c1ccccn1)/c1ccccn1 ?
Cycloheximide cs: 12.6*; Pf growth 96h: inconclusive; Marburg entry inh: 6.5%[46.1 µM]; Shiga inhibitor: 58.0; LASV entry inh: 7.4%[46.1 µM]; Pf growth 48h: 13.1µM*
